# Reference: PubChem BioAssay AID588596 (NMMLSC, 2011)
# Entries with a potency or affinity are not part of this list. Calls of active or inactive are those of the source. No rule for the calls is given here.
# Assay: V-ATPase regulators, yeast pH concentration series – S. cerevisiae, pHLuorin, cherry pick 1, dose response (AID 588596)
# Conditions: S. cerevisiae pHLuorin vacuolar pH fluorescence; series mostly up to 33.1 µM; response, % activation: at the top concentration
row,Structure (SMILES),"response, % activation"
1,O=C(CCSC1=NCCCN1)c1ccc(F)cc1,12.9% (inactive)
2,Cc1cccc(N=Cc2[nH]c3ccc(Br)c(Cl)c3c2O)c1,-0.84% (inactive)
3,CCOC(=O)Cn1c(=O)c(-c2cc(Br)ccc2N)nc2ccccc21,14.8% (inactive)
4,O=C(N1CCCC1)C12CCC3CC(CC(C3)C1)C2,-5% (inactive)
